# Measurements published in PubChem BioAssay AID1852 (Sanford-Burnham Center for Chemical Genomics, 2009).
# Among all 2,500 compounds or so, about 1,100 (44%) were called active. So high a share suggests a set chosen from earlier hits. The list shows a part of the results. A number with no mark means an inactive call.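 The calls were made as follows: active = inhibition above 50% at 4 µM in the single-point screen; inactive = inhibition of 50% or less.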
# Experiment: blockers of TNF-a NF-kB luciferase induction – cell-based, HEK293T NF-kB-Luc, luminescence, selectivity assay for NOD1/NOD2 signaling inhibitor project, primary screen (AID 1852)
# Conditions: TNF-a induced, 14 h, at 4 µM, hits give high values
row,SMILES,inhibition
1,O=[N+]([O-])c1cccnc1S(=O)(=O)c1ccccc1,69.6% (active)
2,O=[N+]([O-])c1ccc(Oc2ccc(F)cc2Br)c2ccncc12,66.6% (active)
3,Fc1ccccc1/C=N/Nc1nc(-c2ccccn2)nc2ccccc12,98.7% (active)
4,CCN1/C(=C/c2cc[n+](C)cc2)C=Cc2cc(C)ccc21,66% (active)
5,Nc1nn2c(-c3ccccc3)cc(=O)[nH]c2c1N=Nc1ccc(O)cc1,-17.5%
6,COc1ccccc1NS(=O)(=O)c1cccc(NC(=O)Nc2ccc(Cl)cc2)c1,46.4%
7,C=CCn1c(O)c(N=NC(=S)Nc2ccccc2F)c2ccccc21,100% (active)
8,Clc1ccccc1Cc1noc(CN2CCN(c3cnccn3)CC2)n1,7.7%
9,Cc1ccccc1/C=C1\Sc2ccc(C(=O)N3CCN(c4ccccn4)CC3)cc2N(C)C1=O,22.2%
10,Cc1csc(SCC(=O)Nc2cccc3nsnc23)n1,100% (active)
11,COc1ccc(-c2nnc(NC(=O)c3ccc(S(=O)(=O)N4CCc5ccccc5C4)cc3)o2)cc1,34.1%
12,Nc1nc(CCl)nc(Nc2ccc3ccccc3c2)n1,-13.4%
13,COc1ccc(CNc2ncnc3sccc23)cc1OC,50.2% (active)
14,C[C@@H](C(=O)NCc1ccccn1)[C@H]1C[C@]1(C)[C@H](NC(=O)OCc1ccccc1)c1ccccc1,-9%
15,O=C(NCc1ccco1)c1sc(=S)n2c1[nH]c(=O)c1ccccc12,54.1% (active)
16,CCOC(=O)c1cccc2c1-c1ccccc1/C2=N/O,48.8%
17,COC(=O)c1ccc(NC(=O)c2nc(S(=O)(=O)Cc3cccc(C)c3)ncc2Cl)cc1,47.3%
18,CCc1cccc(C)c1NS(=O)(=O)c1cccs1,-2.7%
19,CCOc1cccc2sc(NC(=O)CCS(=O)(=O)c3ccccc3)nc12,-6.7%
20,Cc1c(C(=O)N2CCN(Cc3ccc4c(c3)OCO4)CC2)sc2ncnc(N3CCN(c4ccccc4)CC3)c12,98.5% (active)
21,O=c1c(C(c2ccccc2)c2c(O)sc3ccccc3c2=O)c(O)sc2ccccc12,77.7% (active)
22,COc1cc(/C=C2\SC(=N)N(c3ccc(F)cc3)C2=O)ccc1O,51.1% (active)
23,O=C(c1[nH]ncc1-c1cccc(Br)c1)C1CO1 (stereo not given),33.6%
24,Cc1ccnc(NC(=O)CSc2cc(=O)n(C)c3ccccc23)c1,86.3% (active)
25,Cc1ccc2oc(/N=C(\N)NC(=O)C(C)(C)C)nc2c1,40.4%
26,O=C(/C(=C/c1ccc(Cl)cc1)c1nc2ccccc2[nH]1)c1ccccc1,107% (active)
27,O=C(Nc1ccc(N2CCN(C(=O)c3ccco3)CC2)c(Cl)c1)c1cc2ccccc2o1,99.1% (active)
28,Cc1csc2ncnc(N3CCN(C(=S)Nc4ccc(C(F)(F)F)cc4)CC3)c12,66.1% (active)
29,Cc1nc2ccc(NS(=O)(=O)c3ccc(F)c(C)c3)cc2[nH]1,42.8%
30,CC(=O)Nc1ccc(SCC(=O)c2cc(C)n(Cc3cccs3)c2C)cc1,-119%
